For some of these results: Results with a measured potency or affinity are listed apart.
Experiments:
Set-up in all cases: scale not given: direction of the effect not stated beside the values
[1] = target: Protein translocase subunit SecA (Escherichia coli (strain K12)) (UniProt P10408); assay: Assay to Identify E. coli SecA ATPase Inhibitors; type: functional; details: 30 µM
[2] = target: T1, Ubiquitin-activating enzyme e1, putative (Leishmania donovani (strain BPK282A1)) (UniProt E9BSI1); assay: Leishmania donovani Ubiquitin Activating Enzyme (LdE1); type: functional; details: 30 µM
T1 sequence (whole entry): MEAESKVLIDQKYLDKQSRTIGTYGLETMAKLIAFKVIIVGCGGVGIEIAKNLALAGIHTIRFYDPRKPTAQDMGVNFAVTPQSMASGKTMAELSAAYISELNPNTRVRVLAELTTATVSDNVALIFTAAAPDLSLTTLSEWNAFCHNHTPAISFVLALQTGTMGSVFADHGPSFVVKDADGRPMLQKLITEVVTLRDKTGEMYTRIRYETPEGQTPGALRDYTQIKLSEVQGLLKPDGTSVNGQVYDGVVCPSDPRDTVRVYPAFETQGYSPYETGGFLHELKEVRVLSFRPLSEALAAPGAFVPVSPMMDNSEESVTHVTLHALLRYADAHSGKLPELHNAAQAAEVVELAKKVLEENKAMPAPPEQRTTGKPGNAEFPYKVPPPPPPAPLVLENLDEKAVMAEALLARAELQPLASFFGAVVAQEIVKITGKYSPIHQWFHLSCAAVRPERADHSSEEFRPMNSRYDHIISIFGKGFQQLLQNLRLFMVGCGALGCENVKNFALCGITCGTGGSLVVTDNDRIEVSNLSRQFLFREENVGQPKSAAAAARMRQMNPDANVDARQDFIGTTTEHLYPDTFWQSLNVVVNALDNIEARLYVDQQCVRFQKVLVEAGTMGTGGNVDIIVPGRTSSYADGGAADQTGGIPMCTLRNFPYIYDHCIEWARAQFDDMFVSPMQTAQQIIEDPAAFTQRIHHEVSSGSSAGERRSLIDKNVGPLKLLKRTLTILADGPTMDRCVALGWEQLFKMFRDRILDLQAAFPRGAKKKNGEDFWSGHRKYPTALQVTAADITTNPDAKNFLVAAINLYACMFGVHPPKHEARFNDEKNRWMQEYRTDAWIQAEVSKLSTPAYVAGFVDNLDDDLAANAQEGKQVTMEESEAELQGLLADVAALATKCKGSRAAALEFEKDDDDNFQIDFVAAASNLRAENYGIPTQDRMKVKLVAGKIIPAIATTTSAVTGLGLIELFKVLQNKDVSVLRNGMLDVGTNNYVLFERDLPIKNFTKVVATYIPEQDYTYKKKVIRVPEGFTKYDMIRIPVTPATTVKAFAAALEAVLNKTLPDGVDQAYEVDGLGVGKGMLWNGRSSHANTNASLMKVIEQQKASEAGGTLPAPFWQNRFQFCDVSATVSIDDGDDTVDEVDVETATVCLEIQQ

[3] = target: AMP-activated protein kinase, AMPK (Homo sapiens) (UniProt P54646+O43741+P54619+Q9UGJ0+Q9Y478+Q13131+Q9UGI9); assay: AMP-dependent Kinase enzyme assay. An in vitro enzyme assay that detects ADP turnover that is directly proportional to AMPK activity. This uses naive AMPK that is activated during the assay with MK-8722; type: functional; details: 30 µM
[4] = target: Sialic acid-binding Ig-like lectin 9 (Homo sapiens) (UniProt Q9Y336); assay: Hs-Siglec9 ALPHAscreen SOP 20170721; details: 10 µM
[5] = system: Trypanosoma cruzi; assay: Trypanosoma cruzi phosphomannomutase and mannose-1-phosphate guanylyltransferase assay; type: functional; details: 10 µM
[6] = target: T2, Arginase-2, mitochondrial (Homo sapiens) (UniProt P78540); assay: in vitro enzyme assay to detect the production of urea directly proportional to the activity of Arginase II; type: functional; details: 33.3 µM; also: in the data most compounds retested in dose-response had high values
T2 sequence (whole entry): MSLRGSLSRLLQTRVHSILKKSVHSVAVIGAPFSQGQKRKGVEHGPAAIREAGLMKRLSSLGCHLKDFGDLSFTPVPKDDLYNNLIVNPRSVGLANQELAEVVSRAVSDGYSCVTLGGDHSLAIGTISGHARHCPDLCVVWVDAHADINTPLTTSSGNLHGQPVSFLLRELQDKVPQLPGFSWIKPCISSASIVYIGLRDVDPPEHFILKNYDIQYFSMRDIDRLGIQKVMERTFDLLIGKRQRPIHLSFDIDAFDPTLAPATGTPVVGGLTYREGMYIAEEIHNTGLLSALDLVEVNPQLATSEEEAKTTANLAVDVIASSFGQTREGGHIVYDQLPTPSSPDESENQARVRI

[7] = target: T3, Proteasome subunit beta (Trypanosoma cruzi) (UniProt O96673); assay: Trypanosoma cruzi proteasome chymotrypsin-like activity (TcProtChymo) assay.; also: in the data most compounds retested in dose-response had high values; type: functional; details: 9.37 µM
T3 sequence (whole entry): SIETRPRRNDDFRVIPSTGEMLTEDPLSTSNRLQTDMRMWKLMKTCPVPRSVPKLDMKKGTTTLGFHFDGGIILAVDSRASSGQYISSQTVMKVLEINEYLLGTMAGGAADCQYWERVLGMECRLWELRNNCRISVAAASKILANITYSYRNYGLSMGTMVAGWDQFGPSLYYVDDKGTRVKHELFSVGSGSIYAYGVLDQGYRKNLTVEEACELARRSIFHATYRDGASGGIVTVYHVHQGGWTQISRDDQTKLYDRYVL

[8] = species on record: Homo sapiens; assay: To identify inhibition of the IFN signalling (Jak-Stat) pathway via expression of an eGFP reporter gene under the control of an IFN-stimulated response element (ISRE) containing MxA promoter.; type: functional; details: 30 µM
[9] = target: T4, Tyrosyl-tRNA synthetase, putative (Trypanosoma cruzi (strain CL Brener)) (UniProt Q4DSP6); assay: Trypanosoma cruzi tyrosyl tRNA synthetase (TcYRS) _High Tyrosine SOP; type: functional; details: 30 µM; also: in the data most compounds retested in dose-response had high values
T4 sequence (whole entry): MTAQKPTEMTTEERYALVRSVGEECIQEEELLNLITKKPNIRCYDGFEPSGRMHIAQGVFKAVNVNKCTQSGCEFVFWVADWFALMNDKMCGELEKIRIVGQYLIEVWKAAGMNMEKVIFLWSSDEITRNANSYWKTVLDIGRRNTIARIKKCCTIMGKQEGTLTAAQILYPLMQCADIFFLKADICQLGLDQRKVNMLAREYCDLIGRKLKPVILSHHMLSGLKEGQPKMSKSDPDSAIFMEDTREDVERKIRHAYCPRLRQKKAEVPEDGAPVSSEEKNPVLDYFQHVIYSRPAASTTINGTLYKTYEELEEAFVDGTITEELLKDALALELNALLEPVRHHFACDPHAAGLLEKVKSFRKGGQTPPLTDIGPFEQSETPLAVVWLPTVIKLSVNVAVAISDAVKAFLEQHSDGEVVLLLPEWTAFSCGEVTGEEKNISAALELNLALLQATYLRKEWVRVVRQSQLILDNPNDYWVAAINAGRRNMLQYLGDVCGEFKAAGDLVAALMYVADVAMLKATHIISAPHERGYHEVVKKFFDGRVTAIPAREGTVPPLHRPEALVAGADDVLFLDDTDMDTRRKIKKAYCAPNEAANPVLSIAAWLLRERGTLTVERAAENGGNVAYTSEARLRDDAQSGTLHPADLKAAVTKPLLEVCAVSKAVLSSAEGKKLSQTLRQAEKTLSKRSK

[10] = target: T4, Tyrosyl-tRNA synthetase, putative (Trypanosoma cruzi (strain CL Brener)); assay: Trypanosoma cruzi tyrosyl tRNA synthetase (TcYRS) SOP; type: functional; details: 30 µM
[11] = target: Chromo domain-containing protein 1 (Saccharomyces cerevisiae (strain ATCC 204508 / S288c) (Baker's yeast)) (UniProt P32657); assay: ScCHD-1 Enzyme Inhibition Assay; type: functional; details: 30 µM; also: in the data most compounds retested in dose-response had high values
Chromo domain-containing protein 1 (Saccharomyces cerevisiae (strain ATCC 204508 / S288c) (Baker's yeast)), sequence (P32657 whole entry, the tested form may be a part): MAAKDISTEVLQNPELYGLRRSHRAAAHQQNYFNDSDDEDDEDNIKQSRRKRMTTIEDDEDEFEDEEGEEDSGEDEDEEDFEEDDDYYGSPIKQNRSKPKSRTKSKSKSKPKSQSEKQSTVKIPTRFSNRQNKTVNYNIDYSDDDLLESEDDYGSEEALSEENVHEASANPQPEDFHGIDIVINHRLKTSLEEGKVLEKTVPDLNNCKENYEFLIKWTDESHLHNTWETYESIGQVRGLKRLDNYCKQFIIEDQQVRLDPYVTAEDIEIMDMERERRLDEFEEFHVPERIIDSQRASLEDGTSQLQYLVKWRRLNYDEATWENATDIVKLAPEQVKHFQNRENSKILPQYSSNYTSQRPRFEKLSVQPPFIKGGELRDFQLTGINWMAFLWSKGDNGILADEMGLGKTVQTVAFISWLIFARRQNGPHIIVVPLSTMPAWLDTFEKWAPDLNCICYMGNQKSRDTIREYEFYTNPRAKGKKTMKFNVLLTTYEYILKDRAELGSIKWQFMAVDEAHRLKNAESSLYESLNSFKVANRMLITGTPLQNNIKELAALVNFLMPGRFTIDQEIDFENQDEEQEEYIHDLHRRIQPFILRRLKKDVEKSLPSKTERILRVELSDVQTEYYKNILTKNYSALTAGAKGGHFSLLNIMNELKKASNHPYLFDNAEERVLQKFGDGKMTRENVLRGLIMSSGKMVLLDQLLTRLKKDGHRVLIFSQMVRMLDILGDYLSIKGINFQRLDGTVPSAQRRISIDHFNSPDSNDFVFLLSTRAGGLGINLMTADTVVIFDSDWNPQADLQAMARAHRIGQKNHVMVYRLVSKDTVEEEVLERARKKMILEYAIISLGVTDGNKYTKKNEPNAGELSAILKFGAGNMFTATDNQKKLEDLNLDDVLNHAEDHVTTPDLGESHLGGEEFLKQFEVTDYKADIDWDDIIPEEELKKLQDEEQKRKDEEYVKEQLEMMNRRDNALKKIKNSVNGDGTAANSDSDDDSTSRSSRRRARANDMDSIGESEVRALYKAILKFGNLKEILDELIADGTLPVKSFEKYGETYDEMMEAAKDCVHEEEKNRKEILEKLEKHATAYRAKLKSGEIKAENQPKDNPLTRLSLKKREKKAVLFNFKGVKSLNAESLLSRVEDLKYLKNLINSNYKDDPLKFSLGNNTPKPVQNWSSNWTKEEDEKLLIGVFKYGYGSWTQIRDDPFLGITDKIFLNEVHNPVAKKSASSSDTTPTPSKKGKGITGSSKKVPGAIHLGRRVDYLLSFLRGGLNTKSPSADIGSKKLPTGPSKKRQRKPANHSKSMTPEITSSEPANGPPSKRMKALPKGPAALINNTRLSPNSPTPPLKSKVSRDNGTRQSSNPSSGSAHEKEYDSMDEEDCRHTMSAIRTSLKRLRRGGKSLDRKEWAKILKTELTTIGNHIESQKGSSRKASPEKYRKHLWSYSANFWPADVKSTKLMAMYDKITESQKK

Sialic acid-binding Ig-like lectin 9 (Homo sapiens), sequence (Q9Y336 whole entry): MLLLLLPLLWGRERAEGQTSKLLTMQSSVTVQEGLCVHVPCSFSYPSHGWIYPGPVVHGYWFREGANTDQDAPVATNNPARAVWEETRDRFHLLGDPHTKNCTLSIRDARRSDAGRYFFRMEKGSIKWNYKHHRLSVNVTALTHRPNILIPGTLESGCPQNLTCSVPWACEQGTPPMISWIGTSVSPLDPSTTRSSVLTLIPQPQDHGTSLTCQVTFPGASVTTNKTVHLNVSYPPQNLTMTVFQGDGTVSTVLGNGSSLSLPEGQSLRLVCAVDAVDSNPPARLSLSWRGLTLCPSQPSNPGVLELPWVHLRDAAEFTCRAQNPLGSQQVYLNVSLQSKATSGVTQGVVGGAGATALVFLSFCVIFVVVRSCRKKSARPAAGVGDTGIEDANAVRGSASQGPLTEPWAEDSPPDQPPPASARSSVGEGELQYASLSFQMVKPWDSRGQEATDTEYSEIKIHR
Protein translocase subunit SecA (Escherichia coli (strain K12)), sequence (P10408 whole entry): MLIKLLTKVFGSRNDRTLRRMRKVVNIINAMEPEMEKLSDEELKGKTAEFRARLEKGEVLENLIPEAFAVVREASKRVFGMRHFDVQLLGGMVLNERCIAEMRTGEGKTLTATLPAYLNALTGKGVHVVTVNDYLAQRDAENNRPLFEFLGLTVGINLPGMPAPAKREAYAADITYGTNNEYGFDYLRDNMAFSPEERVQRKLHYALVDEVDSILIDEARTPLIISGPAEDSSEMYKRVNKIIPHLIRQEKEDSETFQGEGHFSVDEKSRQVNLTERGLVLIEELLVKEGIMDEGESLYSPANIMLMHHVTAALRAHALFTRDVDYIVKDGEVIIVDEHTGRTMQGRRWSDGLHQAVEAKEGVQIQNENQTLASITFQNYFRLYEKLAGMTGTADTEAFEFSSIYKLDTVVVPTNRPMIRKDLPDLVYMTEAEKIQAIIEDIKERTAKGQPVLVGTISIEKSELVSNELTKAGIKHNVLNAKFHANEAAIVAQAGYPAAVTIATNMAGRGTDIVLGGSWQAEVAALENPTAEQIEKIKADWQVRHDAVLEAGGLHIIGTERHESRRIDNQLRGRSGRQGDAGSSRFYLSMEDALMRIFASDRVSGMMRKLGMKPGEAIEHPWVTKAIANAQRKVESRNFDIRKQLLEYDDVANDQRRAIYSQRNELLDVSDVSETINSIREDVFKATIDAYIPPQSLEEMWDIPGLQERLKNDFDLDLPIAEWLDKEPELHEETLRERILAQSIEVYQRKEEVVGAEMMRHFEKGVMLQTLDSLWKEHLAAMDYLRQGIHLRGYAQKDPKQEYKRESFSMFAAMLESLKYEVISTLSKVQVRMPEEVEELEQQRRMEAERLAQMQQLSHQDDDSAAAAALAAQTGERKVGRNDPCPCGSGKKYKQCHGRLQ

Compound	Percent Effect [1]	Percent Effect [2]	Percent Effect [3]	Percent Effect [4]	Percent Effect [5]	Percent Effect [6]	Percent Effect [7]	Percent Effect [8]	Percent Effect [9]	Percent Effect [10]	Percent Effect [11]
O=C(Nc1cccnc1)[C@H]1C[C@@H]2CCN(c3nncs3)C[C@H]2O1	-0.711%	5.41%	-5.74%	-1.47%	2.54%	-2.08%	10.4%	4.24%	10.9%	13.4%	-4.77%
O=c1ccc2c(n1CCN1CCCC1)CCN(Cc1ccoc1)CC2	-1.68%	8.22%	-4.13%	13.3%	7.94%	-9.58%	10.7%	19.6%	8.33%	13.6%	-2.06%
CC(C)Oc1cccc(C(O)CNC(=O)CCc2ccncc2)c1 (stereo unspecified)	-3.24%	-5.48%	2.43%	13.4%	-3.97%	-7.58%	3.85%	0.683%	1.04%	3.7%	5.03%
CCOC(CC)C(=O)NCCC(=O)N1CCN(c2ccccn2)CC1 (stereo unspecified)	-3.95%	2.63%	4.4%	4.32%	3.99%	-8.28%	6.23%	-5.03%	2.13%	5.2%	0.201%
c1ccc(-n2cc(CN3CCCC(Cn4cncn4)C3)nn2)cc1 (stereo unspecified)	-2.56%	3.8%	7.41%	3.66%	-3.79%	-0.215%	15.4%	12.2%	7.29%	12.7%	-25.5%
COCCN(Cc1ccoc1)C(=O)c1ccccc1Cl	-4.82%	0%	0.957%	-4.22%	-4.24%	-1.94%	0.522%	14.2%	1.06%	1.28%	-1.4%
CC(C)c1nc2c(n1C)CCN(Cc1nc(-c3ccsc3)no1)C2	-1.67%	-24.3%	-9.21%	0.639%	7.71%	-1.29%	10.1%	1.59%	9.9%	25.6%	-0.805%
COCCN(C)Cc1ccc(OC)c(OC(F)F)c1	-0.72%	0%	2.88%	0.875%	-20.8%	6.9%	0.499%	-9.7%	-1.07%	-6.17%	2.42%
CCc1nc(C2CCCN(C(=O)c3ccc4[nH]nnc4c3)C2)no1 (stereo unspecified)	-3.01%	0%	1.62%	0.134%	-4.8%	4%	17.2%	11.3%	0%	0%	-11.2%
Cc1noc2nc(C3CCN(CC4=CCCOC4)CC3)cc(C(F)F)c12	-1.97%	6.76%	13.4%	0.663%	-3.56%	-3.02%	3.28%	2.72%	7.53%	11.7%	-11.7%
O=C(c1cnccn1)N1C[C@@H]2CC[C@H](C1)N(C(=O)Cc1ccsc1)C2	-5.86%	2.6%	5.34%	4.9%	-4.82%	-16.6%	9.32%	8.73%	5.38%	3.7%	-0.624%
